Source: PubChem (National Center for Advancing Translational Sciences (NCATS))
HCMV antiviral = inhibitors of human cytomegalovirus; activity change, negative = inhibition, % at 57.5 µM; 410,000 compounds, 4.5% hits; AID 1259415; HFF cells, HCMV-luciferase reporter, 72 h; active compounds read low; in the data active = activity change below about -60%; inconclusive = no clear call, values can overlap the other calls; inactive = above about -39%
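Two-dose cell screen: HFF monolayers treated with compounds and infected with luciferase-expressing HCMV at 1 PFU/cell, 72 h at 37C, then lysed for luciferase measurement.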
Marburg entry inh = Marburg virus entry inhibition; Potency, µM (titrated, usually from 37.8 µM), for the others: at the highest dose activity change, negative = inhibition, usual class: inhibitors; 300,000 compounds, 1.8% hits; Marburg virus pseudotyped entry inhibition, cell reporter; calls by dose curve; tested in HEK293 cells; also: potency is read from the fitted curve at half-maximal effect
LASV entry inh = blocks Lassa virus binding to or entry into cells; Potency, µM (titrated, usually from 37.9 µM), without a hit: top-dose activity change, negative = inhibition, usual class: inhibitors; Lassa virus pseudotype entry inhibition, cell reporter; 300,000 compounds, 1.2% hits; calls by dose curve; tested in HEK293 cells; also: potency is read from the fitted curve at half-maximal effect; nearly all actives have a fitted effect of over 50% in size
FMDV antiviral = blocks foot and mouth disease virus; Potency, µM (top dose mostly 57.9 µM), for the others: at the highest dose activity change, negative = inhibition, usual class: inhibitors; FMDV antiviral cell-based qHTS; 410,000 compounds, 1.2% hits; calls by dose curve; tested in HEK293T cells; also: read-out not given here; potency is read from the fitted curve at half-maximal effect; nearly all actives have a fitted effect of over 45% in size
An asterisk follows results filed as active; ? = inconclusive; . = not tested or not shown; [ ] = remark or other dose. Only some compounds are listed: those with a hit (about 6.2% of all), similar ones and a draw of the others. % is scaled to controls: 0 for no effect and ±100 for the full control effect.

SMILES	HCMV antiviral	Marburg entry inh	LASV entry inh	FMDV antiviral
C(=N\Nc1nc2ccccc2[nH]1)/c1ccccc1	52	-2%	-1%	16%
O=C(CCN1CCOCC1)NC12CC3CC(CC(C3)C1)C2	34	.	.	9%
COc1cc(SC)ccc1C(=O)N1CCC(Cc2ccccc2)CC1	.	?	8.2µM*	-25%
COc1ccc(-n2c(/C=C3\C(=O)Nc4ccccc43)nc3ccccc3c2=O)cc1	-64*	?	?	?
CCCCCC[N+](C)(C)CCSSCC[N+](C)(C)CCCCCC	5	.	.	3%
Fc1ccc(Nc2nc(-c3ccncc3)cs2)cc1	71	-61%	12%	11%
CC(C)(C)n1nnnc1C(c1cc2ccccc2o1)N(Cc1ccccc1)Cc1ccccc1 (centres undefined)	-87*	.	.	?
CC(C)CCNC(=O)CSc1nc2ccccc2nc1Cc1ccccc1	-2	.	13%[46.1 µM]	-8%
Cc1nn(C)c(C)c1CN(Cc1nc(CCC(C)C)no1)C(C)C	-83*	?	?	?
C#CCn1c(=NC(=O)c2ccc(S(=O)(=O)N3CCc4ccccc4C3)cc2)sc2cc(S(N)(=O)=O)ccc21	.	14µM*	9.2µM*	-19%
COc1ccc(N2C(=O)C3CCCN3C2c2cccc(C)c2)cc1 (centres undefined)	6	.	.	7%
CCCCCCCCCCCCCCCC[N+](C)(C)C	-94*	.	.	?
O=C(NCCc1ccccc1)c1ccc(-n2cnnn2)cc1	96	2%	?	78%
Cc1c(NS(=O)(=O)c2ccccc2)cc(C(C)C)c(O)c1S(=O)(=O)c1ccc(Cl)cc1	-37	11µM*	-19%[46.1 µM]	-3%
Cc1cc([N+](=O)[O-])c2[nH]c(C(=O)N/N=C/c3ccccc3C(=O)O)c(-c3ccccc3)c2c1	-80*	-14%	-7%	-5%
COc1ccc(C(=O)Nc2ccc(S(=O)(=O)N3CCc4ccccc43)cc2)cc1	-90*	?	13µM*	?
O=C(c1ccc(Cl)cc1)c1c[nH]c(C(=O)NNc2ccccc2)c1	-19	?	14µM*	-13%
CCOC(=O)c1c(C)[nH]c(C(=O)OCC(=O)Nc2sccc2C(N)=O)c1C	-68*	2.2µM*	?	16µM*
FC(F)(F)c1ccccc1-c1cc(N2CCNCC2)ncn1	.	.	.	-6%
Cc1cc(C(=O)CCl)c(C)n1-c1ccon1	?	?	?	22µM*
O=C(O)[C@@H]1C[C@H]1[C@@H](NP(=O)(c1ccccc1)c1ccccc1)c1ccccc1	-99*	3%	14%	-13%
Cc1c(NC(=O)C(C)OC(=O)c2cccnc2Cl)c(=O)n(-c2ccccc2)n1C (centres undefined)	?	.	.	-5%
O=C(COC(=O)/C=C/c1ccc2c(c1)OCO2)NCc1ccc(F)cc1	-64*	.	.	-25%
COc1cc(OC)cc(C2=Cc3ccccc3C(CC(C)=O)N2c2ccc(C#CC3(N)CCCCC3)cc2)c1 (centres undefined)	-1	.	.	-19%
COc1cc(/C=C/C(=O)c2ccc(C)cc2)ccc1OCC#N	0	?	10µM*	?
SMILES	HCMV antiviral	Marburg entry inh	LASV entry inh	FMDV antiviral
COC(=O)[C@@H]1CC[C@@](C)(c2ccc(OC)cc2)C1(C)C	-25	.	.	-13%
CSc1cc(-c2ccccc2)n(C)c(=O)c1C#N	-66*	4%[46.1 µM]	-9%[46.1 µM]	-28%
COc1ccc(CNCCC(c2ccccc2)c2ccc3c(c2)OCO3)cc1 (centres undefined)	-18	?	?	-21%
COc1ccccc1-c1c(C)nn2c(N)c(-c3ccccc3)cnc12	-82*	?	-9%[46.1 µM]	-11%
COc1ccc(C=NNC(=S)NN=Cc2ccc(OC)c(OC)c2)cc1OC	-102*	?	?	18%
CSc1nc2ccsc2c(=O)n1-c1ccccc1	-26	-22%[46.1 µM]	-7%[46.1 µM]	-13%
CC(=Nc1ccccc1)C1=C(O)C(Cc2cccc(F)c2)NC1=O (centres undefined)	-72*	.	.	0%
CCN(c1ccccc1)S(=O)(=O)c1ccc(C(=O)N(C)Cc2cccs2)cc1	-12	.	.	-28%
COc1cc(CNc2ccc(C(=O)O)cc2)cc(Br)c1OCC(=O)NC(C)(C)C	-13	2%	11%	-15%
COC(=O)[C@@]1(Cc2ccc(OC)cc2)[C@H]2c3cc(C(=O)N4CCCC4)n(CCn4cc([N+](=O)[O-])nc4C)c3C[C@H]2CN1C(=O)c1ccccc1	-74*	4%	25%	-10%
O=[N+]([O-])c1cccc2c([As](=O)(O)O)cccc12	-74*	-6%[46.1 µM]	9%[46.1 µM]	-5%
CC1Cc2ccccc2N1S(=O)(=O)c1cccc(C(=O)NCc2ccccn2)c1 (centres undefined)	0	.	.	-15%
O=C(Nc1ccc2c(c1)nc1n2CCN(Cc2ccccc2)C1)c1cccs1	-23	5%	?	12%
CCn1cc(C(=O)NCCOC)c(=O)c2cc(S(=O)(=O)N3CCOCC3)ccc21	1	?	0%[46.1 µM]	-7%
CN1Cc2cnnn2-c2ccccc2C1C#N (centres undefined)	-64*	.	.	-18%
COP(=O)(OC)/C(C=O)=N/Nc1ccc([N+](=O)[O-])cc1	42	10%[46.1 µM]	-28%[46.1 µM]	-19%
CCN(CC(=O)Nc1cc(Cl)ccc1C)C(=O)C1CCCCC1	-61*	?	3%	-20%
CSc1ccc(CN2CCN(C(=O)c3ccc([N+](=O)[O-])cc3)CC2)cc1	-75*	?	?	?
COc1cccc(-c2csc3ncnc(Sc4nnnn4C)c23)c1	-99*	.	.	20µM*
CCC(=O)Oc1ccc(C(=O)Nc2ccc3c(c2)OCO3)cc1	-103*	?	?	-1%
COc1ccc(-c2c(C)nn3c(-c4ccccc4)cc(C)nc23)cc1OC	-17	-2%[46.1 µM]	-1%[46.1 µM]	?
COc1cccc(C(C)(O)c2nc(-c3ccc(S(C)(=O)=O)cc3)cs2)c1 (centres undefined)	-86*	.	.	?
Cc1ccc(-c2nc3cccnc3o2)cc1NC(=O)COc1ccc(C(C)(C)C)cc1	-29	?	10µM*	?
COc1cc(OC)c2c(-c3ccccc3)cc(=O)oc2c1C(CC(=O)N1CCOCC1)c1ccc2c(c1)OCO2 (centres undefined)	-94*	.	.	38%
Cn1c(=O)c2c(-c3ccccc3)n3c(c2n(C)c1=O)C(c1ccccc1[N+](=O)[O-])Nc1ccccc1-3 (centres undefined)	-20	6%[46.1 µM]	-12%[46.1 µM]	0%
CCCc1nn2c(=O)cc(COC(=O)c3cccc(NC(=O)COc4ccccc4C)c3)nc2s1	20	.	?	14µM*
Cn1cccc1C(=O)OCC(=O)Nc1ccc2c(c1)OCCO2	132	6.3µM*	7.1µM*	-28%
COC(=O)C1=C(c2cc3ccccc3s2)C[C@@H]2CC[C@H]1N2C(=O)NC1CC1	-63*	.	.	-17%
CCCCCN(C(=O)CCC(=O)OCC(=O)c1ccc(F)c(F)c1)c1c(N)n(CCCC)c(=O)[nH]c1=O	7	28%	-2%	-4%
COc1ccc(-c2nc3ccccn3c2NC2CCCCC2)cc1SC1CCCCC1	-99*	.	.	?
